Test results taken from PubChem BioAssay (NCI).
This is part of a sample that, as a whole, favours compounds with a hit. Of some 83,000 tested, about 20% had one in any assay.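 Plates (96-well) were seeded with cells, treated with compound at one concentration, and incubated for 48 hours before percent growth was determined.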 Active and inactive are the calls of the source. Rule for the calls: active = growth percent below 10; inactive = the rest.

What was measured:
Assay in all cases: NCI-60 one-dose screen, 48 h (100 = growth as untreated, 0 = no growth, -100 = all killed)
Settings in all cases: 10 µM unless noted
DU-145 prostate = system: DU-145 prostate
K-562 leukemia = system: K-562 leukemia
MALME-3M melanoma = system: MALME-3M melanoma
MDA-MB-231 breast = system: MDA-MB-231 breast
SF-268 CNS = system: SF-268 CNS
SF-295 CNS = system: SF-295 CNS
SF-539 CNS = system: SF-539 CNS
UACC-257 melanoma = system: UACC-257 melanoma
M14 melanoma = system: M14 melanoma
HCT-15 colon = system: HCT-15 colon
HT29 colon = system: HT29 colon
SNB-75 CNS = system: SNB-75 CNS
SNB-19 CNS = system: SNB-19 CNS
U251 CNS = system: U251 CNS
PC-3 prostate = system: PC-3 prostate
SK-MEL-5 melanoma = system: SK-MEL-5 melanoma
UACC-62 melanoma = system: UACC-62 melanoma
LOX IMVI melanoma = system: LOX IMVI melanoma
SK-MEL-28 melanoma = system: SK-MEL-28 melanoma

Measured: growth

COc1cc(NCC(O)CN(CC(C)C)C2CCCC2)c2ncccc2c1 (stereo not given)
inactive: DU-145 prostate 98.4% | K-562 leukemia 73.2% | MALME-3M melanoma 147% | MDA-MB-231 breast 66.8% | SF-268 CNS 82.7% | SF-295 CNS 92.2% | SF-539 CNS 99.8% | UACC-257 melanoma 85.5% | M14 melanoma 95.8% | HCT-15 colon 84.2% | HT29 colon 78.3% | SNB-75 CNS 103% | SNB-19 CNS 101% | U251 CNS 79.9% | PC-3 prostate 68.8% | SK-MEL-5 melanoma 93.1% | UACC-62 melanoma 98.9% | LOX IMVI melanoma 82.7% | SK-MEL-28 melanoma 103%

S=c1[nH]cccc1-c1nnc2n1Nc1nc3ccc(Cl)cc3cc1CS2
inactive: DU-145 prostate 117% | K-562 leukemia 97.5% | MALME-3M melanoma 110% | MDA-MB-231 breast 89.9% | SF-268 CNS 101% | SF-295 CNS 98.5% | SF-539 CNS 97.7% | UACC-257 melanoma 102% | M14 melanoma 98.6% | HCT-15 colon 96.9% | HT29 colon 110% | SNB-75 CNS 91.4% | SNB-19 CNS 96.8% | U251 CNS 105% | PC-3 prostate 97.7% | SK-MEL-5 melanoma 98% | UACC-62 melanoma 87.3% | LOX IMVI melanoma 98% | SK-MEL-28 melanoma 104%

CN1CCN(c2c(F)cc(NC3=C(Cl)C(=O)c4ncccc4C3=O)cc2F)CC1
inactive: DU-145 prostate 103% | MDA-MB-231 breast 84.2% | SF-268 CNS 93.3% | SF-295 CNS 117% | SF-539 CNS 98.1% | UACC-257 melanoma 69.3% | M14 melanoma 76.5% | HCT-15 colon 63.3% | HT29 colon 104% | SNB-75 CNS 87.8% | SNB-19 CNS 101% | U251 CNS 103% | PC-3 prostate 88.5% | SK-MEL-5 melanoma 100% | UACC-62 melanoma 100% | SK-MEL-28 melanoma 69.8%
active: K-562 leukemia 2.2% | MALME-3M melanoma -6.37% | LOX IMVI melanoma 5.89%

CC(=O)N1N=C(c2cccc(Nc3ccncc3)c2)CC1c1ccc2c(c1)OCO2 (stereo not given)
inactive: DU-145 prostate 104% | K-562 leukemia 27.4% | MALME-3M melanoma 74.9% | MDA-MB-231 breast 86.9% | SF-268 CNS 91.8% | SF-295 CNS 89.9% | SF-539 CNS 77.9% | UACC-257 melanoma 100% | HCT-15 colon 81.2% | HT29 colon 32.7% | SNB-75 CNS 80.2% | SNB-19 CNS 94.8% | U251 CNS 82.8% | PC-3 prostate 79% | SK-MEL-5 melanoma 81.6% | UACC-62 melanoma 91.9% | LOX IMVI melanoma 81.7% | SK-MEL-28 melanoma 93.8%
active: M14 melanoma -69.4%

CCCCCCCCCCCCCCCC(=O)OC[C@@]1(O)C[C@@]23CC[C@@H]4C(C)(C)CCC[C@@]4(C)[C@@H]2CC[C@H]1C3
active: M14 melanoma -51.8%
inactive: DU-145 prostate 108% | K-562 leukemia 59.3% | MALME-3M melanoma 112% | MDA-MB-231 breast 96% | SF-268 CNS 110% | SF-295 CNS 111% | SF-539 CNS 108% | UACC-257 melanoma 104% | HCT-15 colon 97.9% | HT29 colon 92.2% | SNB-75 CNS 112% | SNB-19 CNS 102% | U251 CNS 95.8% | PC-3 prostate 94.8% | SK-MEL-5 melanoma 98.3% | UACC-62 melanoma 85.8% | LOX IMVI melanoma 93.4% | SK-MEL-28 melanoma 121%

CCOC(=O)c1ccc(Nc2ccnc(SCC(=O)c3ccc(C#N)cc3)n2)cc1
inactive: DU-145 prostate 79.4% | K-562 leukemia 50.6% | MALME-3M melanoma 80.9% | MDA-MB-231 breast 81.2% | SF-268 CNS 78% | SF-295 CNS 76.2% | SF-539 CNS 83% | UACC-257 melanoma 77.7% | M14 melanoma 50.5% | HCT-15 colon 75.8% | HT29 colon 76.2% | SNB-75 CNS 102% | SNB-19 CNS 89.9% | U251 CNS 84.8% | PC-3 prostate 39.6% | SK-MEL-5 melanoma 37.5% | UACC-62 melanoma 39.3% | LOX IMVI melanoma 80.3% | SK-MEL-28 melanoma 80.8%

COc1ccc(-c2nc(SC)nc(N3CCOCC3)c2C#N)cc1
inactive: DU-145 prostate 106% | K-562 leukemia 97.5% | MALME-3M melanoma 102% | MDA-MB-231 breast 92.2% | SF-268 CNS 92.4% | SF-295 CNS 98.8% | SF-539 CNS 86.5% | UACC-257 melanoma 112% | M14 melanoma 111% | HCT-15 colon 93.9% | HT29 colon 92.3% | SNB-75 CNS 60.5% | SNB-19 CNS 96.7% | U251 CNS 91.1% | PC-3 prostate 81.1% | SK-MEL-5 melanoma 98.4% | UACC-62 melanoma 83.5% | LOX IMVI melanoma 96.1% | SK-MEL-28 melanoma 106%

COc1cc(NCCN(CC(C)C)C2CCCC2)c2ncccc2c1
inactive: DU-145 prostate 104% | K-562 leukemia 99% | MALME-3M melanoma 126% | MDA-MB-231 breast 79% | SF-268 CNS 86% | SF-295 CNS 94.1% | SF-539 CNS 98.3% | UACC-257 melanoma 91.5% | M14 melanoma 102% | HCT-15 colon 73.8% | HT29 colon 71.8% | SNB-75 CNS 89.4% | SNB-19 CNS 97.6% | U251 CNS 94.1% | PC-3 prostate 85.2% | SK-MEL-5 melanoma 97.2% | UACC-62 melanoma 92.8% | LOX IMVI melanoma 89.8% | SK-MEL-28 melanoma 101%

CC(C)Sc1nc(NN)c(C#N)c(-c2ccccc2)n1
inactive: DU-145 prostate 108% | K-562 leukemia 101% | MALME-3M melanoma 95.7% | MDA-MB-231 breast 99.3% | SF-268 CNS 100% | SF-295 CNS 98.7% | SF-539 CNS 89.9% | UACC-257 melanoma 102% | M14 melanoma 108% | HCT-15 colon 96.5% | HT29 colon 111% | SNB-75 CNS 92.7% | SNB-19 CNS 95.9% | U251 CNS 100% | PC-3 prostate 85.1% | SK-MEL-5 melanoma 99.7% | UACC-62 melanoma 90.6% | LOX IMVI melanoma 96.7% | SK-MEL-28 melanoma 90.4%

CN1CCN(Cc2ccc(NC(=O)c3cncc(C#Cc4cnccc4C(F)(F)F)c3)cc2C(F)(F)F)CC1
inactive: DU-145 prostate 105% | MALME-3M melanoma 15.3% | MDA-MB-231 breast 55.6% | SF-268 CNS 92.1% | SF-295 CNS 88.6% | SF-539 CNS 28.8% | UACC-257 melanoma 80.4% | M14 melanoma 35.2% | HCT-15 colon 70.2% | HT29 colon 23.5% | SNB-75 CNS 89% | SNB-19 CNS 103% | U251 CNS 78.4% | PC-3 prostate 80.4% | SK-MEL-5 melanoma 75.1% | UACC-62 melanoma 89.9% | LOX IMVI melanoma 20.9% | SK-MEL-28 melanoma 56.6%
active: K-562 leukemia 8.53%

Cc1ccc(C2CC(c3cccc(Nc4ccncc4)c3)=NN2c2ccc(Cl)cc2)cc1 (stereo not given)
active: DU-145 prostate -93.3% | K-562 leukemia -18.8% | MALME-3M melanoma -86% | MDA-MB-231 breast -86% | SF-268 CNS -72% | SF-295 CNS -85.6% | SF-539 CNS -96.2% | UACC-257 melanoma -35.1% | M14 melanoma -57.3% | HCT-15 colon -88.2% | HT29 colon -58% | SNB-75 CNS -89.9% | SNB-19 CNS -90.2% | U251 CNS -52.2% | PC-3 prostate -83.4% | SK-MEL-5 melanoma -93% | UACC-62 melanoma -98.3% | LOX IMVI melanoma -96.5% | SK-MEL-28 melanoma -97.7%

CS(=O)(=O)c1ccc(-c2cc3c(oc2=O)-c2ccccc2OC3O)cc1 (stereo not given)
active: UACC-257 melanoma -3.93%
inactive: DU-145 prostate 87.1% | K-562 leukemia 81% | MALME-3M melanoma 101% | MDA-MB-231 breast 98.7% | SF-268 CNS 96.6% | SF-295 CNS 75.7% | SF-539 CNS 90.2% | M14 melanoma 101% | HCT-15 colon 94.4% | HT29 colon 105% | SNB-75 CNS 84.6% | SNB-19 CNS 89% | U251 CNS 97.7% | PC-3 prostate 89.8% | SK-MEL-5 melanoma 101% | UACC-62 melanoma 92.2% | LOX IMVI melanoma 98% | SK-MEL-28 melanoma 101%

CCN1C(=O)N(CC)C2NC(SC)=NC21 (stereo not given)
inactive: DU-145 prostate 111% | K-562 leukemia 104% | MALME-3M melanoma 95% | MDA-MB-231 breast 103% | SF-268 CNS 95.3% | SF-295 CNS 101% | SF-539 CNS 98.7% | UACC-257 melanoma 97.8% | M14 melanoma 100% | HCT-15 colon 103% | HT29 colon 108% | SNB-75 CNS 86% | SNB-19 CNS 97.8% | U251 CNS 101% | PC-3 prostate 99.5% | SK-MEL-5 melanoma 104% | UACC-62 melanoma 96.2% | LOX IMVI melanoma 93.1% | SK-MEL-28 melanoma 97.8%

CCC(C)C(N)C(=O)NNc1n[nH]c(=S)n1N (stereo not given)
inactive: DU-145 prostate 109% | K-562 leukemia 102% | MALME-3M melanoma 101% | MDA-MB-231 breast 101% | SF-268 CNS 98.2% | SF-295 CNS 103% | SF-539 CNS 94.7% | UACC-257 melanoma 99.4% | M14 melanoma 100% | HCT-15 colon 103% | HT29 colon 107% | SNB-75 CNS 99.6% | SNB-19 CNS 97.7% | U251 CNS 101% | PC-3 prostate 100% | SK-MEL-5 melanoma 100% | UACC-62 melanoma 101% | LOX IMVI melanoma 101% | SK-MEL-28 melanoma 107%

C#Cc1cccc(NC(=O)Nc2cccc(N=C=S)c2)c1
inactive: DU-145 prostate 107% [8.25 µM] | K-562 leukemia 107% [8.25 µM] | MALME-3M melanoma 90.6% [8.25 µM] | MDA-MB-231 breast 94.5% [8.25 µM] | SF-268 CNS 95.4% [8.25 µM] | SF-295 CNS 101% [8.25 µM] | SF-539 CNS 102% [8.25 µM] | UACC-257 melanoma 102% [8.25 µM] | M14 melanoma 98.5% [8.25 µM] | HCT-15 colon 105% [8.25 µM] | HT29 colon 113% [8.25 µM] | SNB-75 CNS 89.3% [8.25 µM] | SNB-19 CNS 96.6% [8.25 µM] | U251 CNS 96.9% [8.25 µM] | PC-3 prostate 94.6% [8.25 µM] | SK-MEL-5 melanoma 95.7% [8.25 µM] | UACC-62 melanoma 89.4% [8.25 µM] | LOX IMVI melanoma 102% [8.25 µM] | SK-MEL-28 melanoma 103% [8.25 µM]
